PubChem BioAssay (NCATS)
Inconclusive results are not listed. Where a call stands in place of a potency, no number is given. Calls of active or inactive are those of the source. Calls follow the shape of the dose curve; as a rule, active = well fitted inhibition curve with a large enough effect; inconclusive = small, poorly fitted or top-dose-only effect; inactive = no such curve, though single readings can be large or run the other way.

Assay: Primary fluorescence-based thiol-reactive (MSTI) qHTS assay for identification of artifact compounds. (AID 1845221); also: nearly all actives have a fitted effect of over 65% in size;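 as to activity change, negative = thiol reactive: thiol-reactive compounds lower the probe fluorescence signal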
Conditions: MSTI thiol-reactivity probe, 1 h; series mostly up to 53.8 µM
Summary of the method: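 MSTI probe at 4 uM final in 2% DMSO/PBS pH 7.4; compounds, 1 h at room temperature in dark. Fluorescence Ex/Em 525/598 nm, normalised to Acetyl-MSTI and MSTI, fitted to 4-parameter Hill.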
Potency is read from the fitted curve at half-maximal effect.

Structure (SMILES)	Potency	activity change, negative = thiol reactive
COc1c(Cl)cc2c([nH]c3cnccc32)c1NC(=O)c1cccnc1C	inactive	
CN(C(=O)c1ccc(F)cc1C(F)(F)F)C1CCN(c2nnc(-c3ccnn3C)c3ccccc23)CC1	inactive	
Cc1n[nH]c(C)c1Cc1sc2c(c1C(=O)N1C[C@H](O)CO1)c(=O)n(C)c(=O)n2CC(C)C	inactive	
CC(C)(N)C(=O)N[C@H](COCc1ccccc1)C(=O)N1CCC2(CC1)CN(S(C)(=O)=O)c1ccccc12	inactive	
CNC(=O)c1ccc(C)c(-n2c(C)cc(OCc3ccc(F)cc3F)c(Br)c2=O)c1	inactive	
CN(C)c1ccc(C2Nc3ccc4ccccc4c3C3=C2C(=O)CC(C)(C)C3)cc1Br (stereo not given)	inactive	
O=C(NOC[C@H](O)CO)c1ccc(F)c(F)c1Nc1ccc(I)cc1F	inactive	
C[C@H](NC(=O)Cc1cc(F)cc(F)c1)C(=O)N[C@@H]1C(=O)N(C)c2ccccc2-c2ccccc21	inactive	
CN(C)C(=O)c1ccc(S(=O)(=O)c2ccc(NC(=O)[C@@](C)(O)C(F)(F)F)c(Cl)c2)cc1	inactive	
CCCS(=O)(=O)Nc1ccc(F)c(C(=O)c2c[nH]c3ncc(Cl)cc23)c1F	inactive	
COc1ccccc1[C@H](c1cccc2ccccc12)[C@@](C)(C#N)C(=O)N1CCC(c2cccc(C(F)(F)F)c2)CC1	inactive	
O=C(Nc1ccc(F)c(C(F)(F)F)c1)Nc1nnc(-c2ccncc2)s1	inactive	
COc1cc2c(cc1OC)CN(CCc1ccc(NC(=O)c3cccc4c(=O)c5cccc(OC)c5[nH]c34)cc1)CC2	inactive	
CCOc1cc(C(=O)Nc2ccc(Cl)c(-c3nc4ccccc4[nH]3)c2)cc(OCC)c1OCC	inactive	
Cc1cc(SCc2sc(-c3ccc(C(F)(F)F)cc3)nc2C)ccc1OCC(=O)O	inactive	
C[C@@H]1CN(Cc2ccc(F)cc2)[C@@H](C)CN1C(=O)c1cc2c(C(=O)C(=O)N(C)C)cn(C)c2cc1Cl	inactive	
COc1cc2nccc(Oc3ccc(NC(=O)NC4CC4)c(Cl)c3)c2cc1C(N)=O	inactive	
COc1cccc2cc(-c3nc(C4CCC(C(=O)O)CC4)n4ncnc(N)c34)[nH]c12 (stereo not given)	26.7 µM (active)	
Cn1cnc2c(F)c(Nc3ccc(Br)cc3Cl)c(C(=O)NOCCO)cc21	inactive	
Cc1cc(Nc2nc(N[C@@H](C)c3ncc(F)cn3)ncc2Cl)n[nH]1	inactive	
COc1cc(Nc2ncc3c(n2)-c2ccc(Cl)cc2C(c2c(F)cccc2OC)=NC3)ccc1C(=O)O	inactive	
CC[C@H](Nc1ncnc2nc[nH]c12)c1nc2cccc(F)c2c(=O)n1-c1ccccc1		52.7% [at 11.5 µM] (inactive)
CCCc1nn(C)c2c(=O)[nH]c(-c3cc(S(=O)(=O)N4CCN(C)CC4)ccc3OCC)nc12	inactive	
CS(=O)(=O)c1ccc(C(=O)Nc2ccc(Cl)c(-c3ccccn3)c2)c(Cl)c1	inactive	
CNCc1ccc(-c2[nH]c3cc(F)cc4c3c2CCNC4=O)cc1	inactive	
Clc1ccc(Nc2nnc(Cc3ccncc3)c3ccccc23)cc1	inactive	
CNC(=O)c1ccccc1Sc1ccc2c(/C=C/c3ccccn3)n[nH]c2c1	inactive	
CC[C@@H](C)[C@H](NC(=O)[C@H](CC1CCCCC1)NC(=O)c1ccno1)C(=O)N1CCC2(CCc3ccccc32)CC1	inactive	
O=C(c1cc(Cc2n[nH]c(=O)c3ccccc23)ccc1F)N1CCN(C(=O)C2CC2)CC1	inactive	
COc1nc(-c2ccc3c(c2)OCO3)n(-c2ccc(NC(=O)CSc3ccccc3)cc2)n1	inactive	
